Measurements taken from PubChem BioAssay AID1159580 (chemical genetic matrix, 2015).
Screen size: about 5,500 compounds; about 2,000 (36%) were called active. Not shown: some 18% with an inconclusive outcome. Rule as the data show it: active = normalized growth mostly below about 0.91 (no sharp cut-off); inconclusive = no clear call, values can overlap the other calls; inactive = mostly above about 0.92. The list shows a part of the results.

Assay: chemical genetic growth profiling, strain panel (AID 1159580);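 also: tested at 20 µM; growth read once vehicle control cultures reached saturation at 30 °C; 1 = growth at the plate median or of vehicle wells; lower values mean less growth of the strain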
Conditions: growth OD

Measured: normalized growth

CS(=O)(=O)c1ccc([C@@H](O)[C@@H](CO)NC(=O)C(Cl)Cl)cc1
inactive: S. cerevisiae deletion strains, locus YKL009W, strain mrt4, hits give low values 0.977 | S. cerevisiae deletion strains, locus YKL068W, hits give low values 0.978 | S. cerevisiae deletion strains, locus YKL085W, strain MDH1 (second series), hits give low values 0.988 | S. cerevisiae deletion strains, locus YKL085W, strain MDH1, hits give low values 0.988 | S. cerevisiae deletion strains, locus YKL160W, strain elf1, hits give low values 1.02 | S. cerevisiae deletion strains, locus YKL190W, strain CNB1, hits give low values 0.991 | S. cerevisiae deletion strains, locus YKR001C, strain vps1, hits give low values 0.99 | S. cerevisiae deletion strains, locus YKR026C, strain gcn3, hits give low values 1.03 | S. cerevisiae deletion strains, locus YKR091W, strain srl3, hits give low values 1.01 | S. cerevisiae deletion strains, locus YLL001W, strain dnm1, hits give low values 1 | S. cerevisiae deletion strains, locus YLL026W, hits give low values 1.02 | S. cerevisiae deletion strains, locus YLL041C, strain sdh2, hits give low values 1.02 | S. cerevisiae deletion strains, locus YLR027C, strain aat2, hits give low values 1.01 | S. cerevisiae deletion strains, locus YLR039C, strain RIC1, hits give low values 0.947 | S. cerevisiae deletion strains, locus YLR058C, strain SHM2, hits give low values 0.965 | S. cerevisiae deletion strains, locus YLR102C, strain apc9, hits give low values 0.978 | S. cerevisiae deletion strains, locus YLR113W, strain HOG1, hits give low values 0.998 | S. cerevisiae deletion strains, locus YLR221C, strain rsa3, hits give low values 1.01 | S. cerevisiae deletion strains, locus YLR258W, strain gsy2, hits give low values 1.02 | S. cerevisiae deletion strains, locus YLR262C, strain YPT6 (second series), hits give low values 1.03 | S. cerevisiae deletion strains, locus YLR262C, strain YPT6, hits give low values 0.849 | S. cerevisiae deletion strains, locus YLR268W, strain sec22, hits give low values 0.983 | S. cerevisiae deletion strains, locus YLR320W, strain mms22, hits give low values 0.991 | S. cerevisiae deletion strains, locus YLR330W, strain CHS5, hits give low values 0.982 | S. cerevisiae deletion strains, locus YLR342W, strain FKS1 (second series), hits give low values 1.01 | S. cerevisiae deletion strains, locus YLR342W, strain FKS1, hits give low values 1.01 | S. cerevisiae deletion strains, locus YLR357W, strain rsc2, hits give low values 1 | S. cerevisiae deletion strains, locus YLR370C, strain arc18, hits give low values 1.03 | S. cerevisiae deletion strains, locus YLR371W, strain rom2, hits give low values 0.993 | S. cerevisiae deletion strains, locus YLR384C, strain iki3, hits give low values 1.02 | S. cerevisiae deletion strains, locus YLR418C, strain cdc73, hits give low values 0.98 | S. cerevisiae deletion strains, locus YML016C, strain PPZ1, hits give low values 0.981 | S. cerevisiae deletion strains, locus YML032C, strain rad52, hits give low values 1 | S. cerevisiae deletion strains, locus YML120C, strain ndi1, hits give low values 1.05 | S. cerevisiae deletion strains, locus YML124C, strain tub3, hits give low values 0.993 | S. cerevisiae deletion strains, locus YMR058W, strain fet3, hits give low values 1.03 | S. cerevisiae deletion strains, locus YMR078C, strain ctf18, hits give low values 0.975 | S. cerevisiae deletion strains, locus YMR125W, strain sto1, hits give low values 1.04 | S. cerevisiae deletion strains, locus YMR129W, hits give low values 1.02 | S. cerevisiae deletion strains, locus YMR205C, strain PFK2, hits give low values 1.01 | S. cerevisiae deletion strains, locus YMR223W, strain ubp8, hits give low values 1.02 | S. cerevisiae deletion strains, locus YMR231W, strain pep5, hits give low values 1.03 | S. cerevisiae deletion strains, locus YMR263W, strain SAP30, hits give low values 0.984 | S. cerevisiae deletion strains, locus YMR307W, strain GAS1, hits give low values 1.06 | S. cerevisiae deletion strains, locus YNL067W, strain RPL9B, hits give low values 0.973 | S. cerevisiae deletion strains, locus YNL071W, strain lat1, hits give low values 1.03 | S. cerevisiae deletion strains, locus YNL128W, strain TEP1, hits give low values 0.975 | S. cerevisiae deletion strains, locus YNL153C, strain GIM3, hits give low values 0.981 | S. cerevisiae deletion strains, locus YNL183C, strain NPR1, hits give low values 0.959 | S. cerevisiae deletion strains, locus YNL209W, strain ssb2, hits give low values 1.04 | S. cerevisiae deletion strains, locus YNL233W, strain BNI4, hits give low values 0.99 | S. cerevisiae deletion strains, locus YNL248C, strain rpa49, hits give low values 1.07 | S. cerevisiae deletion strains, locus YNL250W, strain rad50, hits give low values 0.981 | S. cerevisiae deletion strains, locus YNL271C, strain bni1, hits give low values 0.995 | S. cerevisiae deletion strains, locus YNL298W, strain CLA4, hits give low values 0.988 | S. cerevisiae deletion strains, locus YNL307C, strain MCK1, hits give low values 0.985 | S. cerevisiae deletion strains, locus YNL322C, strain KRE1 (second series), hits give low values 1.02 | S. cerevisiae deletion strains, locus YNL322C, strain KRE1, hits give low values 0.983 | S. cerevisiae deletion strains, locus YNR049C, strain mso1, hits give low values 1 | S. cerevisiae deletion strains, locus YNR052C, strain pop2, hits give low values 0.993 | S. cerevisiae deletion strains, locus YOL006C, strain TOP1, hits give low values 0.889 | S. cerevisiae deletion strains, locus YOL012C, strain htz1 1.83 | S. cerevisiae deletion strains, locus YOL147C, strain pex11, hits give low values 0.99 | S. cerevisiae deletion strains, locus YOR001W, strain rrp6, hits give low values 1.03 | S. cerevisiae deletion strains, locus YOR061W, strain CKA2, hits give low values 0.944 | S. cerevisiae deletion strains, locus YOR069W, strain VPS5, hits give low values 0.991 | S. cerevisiae deletion strains, locus YOR070C, strain gyp1, hits give low values 1.03 | S. cerevisiae deletion strains, locus YOR080W, strain dia2, hits give low values 1.02 | S. cerevisiae deletion strains, locus YOR083W, strain WHI5, hits give low values 0.98 | S. cerevisiae deletion strains, locus YOR106W, strain vam3, hits give low values 1.05 | S. cerevisiae deletion strains, locus YOR136W, strain idh2, hits give low values 0.992 | S. cerevisiae deletion strains, locus YOR144C, strain elg1, hits give low values 0.983 | S. cerevisiae deletion strains, locus YOR184W, strain ser1, hits give low values 1.03 | S. cerevisiae deletion strains, locus YOR231W, strain MKK1, hits give low values 0.967 | S. cerevisiae deletion strains, locus YOR265W, strain rbl2, hits give low values 1.03 | S. cerevisiae deletion strains, locus YOR270C, strain vph1, hits give low values 1.12 | S. cerevisiae deletion strains, locus YOR290C, strain snf2, hits give low values 1.04 | S. cerevisiae deletion strains, locus YOR316C, strain cot1, hits give low values 0.975 | S. cerevisiae deletion strains, locus YPL051W, strain arl3, hits give low values 1.02 | S. cerevisiae deletion strains, locus YPL055C, strain LGE1, hits give low values 0.984 | S. cerevisiae deletion strains, locus YPL078C, strain atp4, hits give low values 1.04 | S. cerevisiae deletion strains, locus YPL106C, strain sse1, hits give low values 1.01 | S. cerevisiae deletion strains, locus YPL240C, strain hsp82, hits give low values 1.02 | S. cerevisiae deletion strains, locus YPL241C, strain CIN2, hits give low values 0.968 | S. cerevisiae deletion strains, locus YPL256C, strain CLN2, hits give low values 0.995 | S. cerevisiae deletion strains, locus YPR119W, strain clb2, hits give low values 1 | S. cerevisiae deletion strains, locus YPR141C, strain kar3, hits give low values 0.971 | S. cerevisiae deletion strains, locus YPR163C, strain tif3, hits give low values 1 | S. cerevisiae deletion strains, locus YPR167C, strain met16, hits give low values 0.975 | S. cerevisiae deletion strains, strain wtn01, hits give low values 0.984 | S. cerevisiae strains, strain wild type, hits give low values 0.963
